# According to the supplement of paper PMC10646978:
# ± gives the standard deviation.
# How the values were obtained:
# Details in all cases: modulator concentration 10 µM
# [1] = system: RAW-Dual (murine macrophage reporter line); test: NF-kB reporter (SEAP) activity fold change vs agonist alone; higher = enhanced NF-kB activity
# Procedure, shortened: (§1)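 Compound reached 10 μM final in each well by pin transfer, onto RAW-Dual murine macrophage reporter cells seeded at 50 000 per well in 384-well plates. After 1 hour at 37 °C, the cells were stimulated overnight with a PRR agonist. SEAP in the supernatant was read with QUANTI-Blue at 620 nm absorbance for NF-κB, and Lucia luciferase was read with QUANTI-Luc luminescence for IRF. Each signal was turned into fold change against the mean agonist-only control on the same plate, and two replicate plates were averaged with propagated errors.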
# [2] = system: RAW-Dual (murine macrophage reporter line); test: IRF reporter (Lucia luciferase) activity fold change vs agonist alone; higher = enhanced IRF activity
# Procedure, shortened: as §1
# [3] = system: RAW-Dual (murine macrophage reporter line); test: viability score (confluency relative to resting cells, overnight) (fraction); higher = more viable, active = viable (0.7 or more)
# Procedure, shortened: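 RAW-Dual macrophages in 384-well plates were treated overnight with compound at 10 μM final. IncuCyte imaging recorded confluency, and IncuCyte software built two confluency masks across every imaged well. The viability score expresses confluency relative to resting cells and was judged against a cutoff, which a compound met only if both masks exceeded 70% of resting cells.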
# [4] = agonist: CpG ODN 1826 0.5 ug/mL
Compound,"NF-kB reporter [1, 4]",NF-kB reporter ([1]; agonist: LPS 0.1 ug/mL),NF-kB reporter ([1]; agonist: MPLA […]),IRF reporter ([2]; agonist: 3'3'-cGAMP 10 ug/mL),IRF reporter ([2]; agonist: LPS 0.1 ug/mL),IRF reporter ([2]; agonist: MPLA […]),viability score [3]
O=C(CN1CCCCC1)NN=Cc1ccccc1OCc1ccccc1,0.948 ± 0.08,1.01 ± 0.1,0.927 ± 0.04,0.99 ± 0.1,1.02 ± 0.082,1.14 ± 0.18,0.995 (active)
CC1=C(C(=O)OC2CCCCC2)C(c2ccc(N(C)C)cc2)C2=C(CC(C)(C)CC2=O)N1 (stereo unspecified),0.767 ± 0.12,0.697 ± 0.08,1.16 ± 0.1,0.843 ± 0.083,0.943 ± 0.071,1.04 ± 0.22,1 (active)
CC(C(=O)O)c1ccc(CC2CCCC2=O)cc1 (stereo unspecified),0.81 ± 0.11,1.03 ± 0.26,0.906 ± 0.066,0.916 ± 0.042,1.19 ± 0.18,1.25 ± 0.27,1 (active)
Cl.Cl.OCCN1CCN(CC/C=C2/c3ccccc3Sc3ccc(C(F)(F)F)cc32)CC1,1.01 ± 0.046,1.03 ± 0.13,1.04 ± 0.1,0.959 ± 0.058,1.13 ± 0.23,1.22 ± 0.28,1.02 (active)
CCN(CC)CCOC(=O)c1ccc(N)cc1.Cl,1.29 ± 0.2,1.08 ± 0.26,1.89 ± 0.82,0.923 ± 0.039,1.22 ± 0.43,1.16 ± 0.13,0.996 (active)
Cc1c(C(=O)ON=C(N)c2ccncc2)cccc1[N+](=O)[O-],1.01 ± 0.08,0.996 ± 0.06,0.851 ± 0.069,0.421 ± 0.031,1.33 ± 0.099,1.23 ± 0.16,0.992 (active)
Cc1ccc([N+](=O)[O-])cc1S(=O)(=O)N(C)C,1.05 ± 0.17,0.949 ± 0.077,1 ± 0.1,1.06 ± 0.037,1.09 ± 0.26,1.2 ± 0.12,1 (active)
CC(C)(C)NCC(O)COc1cccc2c1CC(O)C(O)C2 (stereo unspecified),1.26 ± 0.3,1 ± 0.11,1.05 ± 0.095,0.919 ± 0.045,1.04 ± 0.16,0.968 ± 0.17,0.931 (active)
CCCOc1cccc(C(=O)Nc2scc(-c3ccccc3Cl)c2C(=O)OC)c1,0.817 ± 0.1,0.827 ± 0.039,1.05 ± 0.092,1.03 ± 0.059,1.54 ± 0.09,1.69 ± 0.2,1 (active)
Nc1ccn([C@H]2CC[C@@H](CO)O2)c(=O)n1,1.05 ± 0.13,1.1 ± 0.081,1.02 ± 0.09,1.03 ± 0.088,0.976 ± 0.06,1.02 ± 0.081,0.995 (active)
Cl.N=C(N)NC(=O)c1nc(Cl)c(N)nc1N,1.2 ± 0.18,1.15 ± 0.22,0.891 ± 0.063,0.984 ± 0.03,1.4 ± 0.25,1.3 ± 0.12,0.988 (active)
COc1ccc(OC)c(-c2csc(NC(=O)C3CC3)n2)c1,1.11 ± 0.068,0.972 ± 0.08,1 ± 0.034,0.935 ± 0.043,1.01 ± 0.061,1.13 ± 0.12,0.994 (active)
NC(Cc1ccccc1)C(=O)O (stereo unspecified),1.29 ± 0.31,0.956 ± 0.07,0.943 ± 0.071,0.911 ± 0.032,1.12 ± 0.22,1.1 ± 0.1,1 (active)
